Measured values: ChEMBL document CHEMBL4888484, “Replenishing the malaria drug discovery pipeline: Screening and hit evaluation of the MMV Hit Generation Library 1 (HGL1) against asexual blood stage Plasmodium falciparum ,using a nano luciferase reporter read-out” (2022)
In all, about 150,000 compounds went through this assay and about 540 (0.36%) showed an effect of 50% or more. Shown is part of a subset that was picked to be rich in strong results.

system: Plasmodium falciparum; test: Primary screen in NF54 nanoGlo assay, in single point, at 2uM, 72h; a lower Z score goes with more inhibition; type: functional, Erythrocyte; settings: timepoint 72 hour

Question: What does the source list for `Cn1cc([C@@H]2CCCN2Cc2nccn2Cc2ccccc2)cn1`?
Answer: % Inhibition: -5%; Z score: 0.74

Question: What does the source list for `COc1ccc(C2=CN(CC(=O)c3ccc(Cl)cc3)C3=CCCCCN23)cc1`?
Answer: % Inhibition: 37%; Z score: -3.83

Question: Which results are given for `CC(C)c1cccc(Nc2nc3ccncc3n(C(C)C)c2=O)c1`?
Answer: % Inhibition: 91%; Z score: -8.7

Question: Which results are given for `COc1ccc(-c2cc(C(F)(F)F)nc(-n3nc(-c4cccc(OC)c4)c(Cl)c3-c3cccc(OC)c3)n2)cc1`?
Answer: % Inhibition: 91%; Z score: -10.21

Question: What does the source list for `O=C(c1ccccc1F)N1CCN(C(=O)c2nnn3c2CO[C@H](c2ccc(Cl)cc2)C3)CC1`?
Answer: % Inhibition: -24%; Z score: 2.19

Question: What does the source list for `FC(F)[C@H](NCc1nnc(C2CC2)s1)c1ccccc1`?
Answer: % Inhibition: 2%; Z score: -0.43

Question: With `COc1cc(OC)cc(C(=O)Nc2ccc3nc(N4CCC(C)CC4)cc(C)c3c2)c1` as the compound, how does the “% Inhibition” value read?
Answer: 58%

Question: And the Z score?
Answer: -3.66

Question: `O=C(NCC1CCOCC1)c1ccc(-c2ccc(Cl)cn2)cc1` was tested. Which “% Inhibition” value did it give?
Answer: 7%

Question: What about the Z score of the same compound?
Answer: -1.01

Question: Which results are given for `O=C(NCCn1c(=O)[nH]c2ccsc2c1=O)c1ccccc1Cl`?
Answer: % Inhibition: -10%; Z score: 1.7

Question: Which “% Inhibition” value does the source give for `Cn1nc(NC(=O)c2ccccc2)c2c1CCN(C(=O)C1CCC1)C2` here?
Answer: -10%

Question: What about the Z score of the same compound?
Answer: 0.86

Question: For `Cc1c(C)c2ccc(NC(=O)c3cc4ccccc4o3)cc2[nH]c1=O`, which “% Inhibition” value is on record?
Answer: 93%

Question: And the Z score?
Answer: -7.22

Question: For `CCc1cc(C(=O)N2CCN(C/C=C/c3ccccc3)CC2)cc(=O)[nH]1`, which “% Inhibition” value is on record?
Answer: 0%

Question: And the Z score?
Answer: 0.04

Question: What does the source list for `Cc1nc2c(c(NC(=O)Cc3ccccc3)nn2C)c(C)c1Cl`?
Answer: % Inhibition: -8%; Z score: 0.76

Question: For `COc1cc(C(=O)NCc2cccnc2)ccc1OCC(=O)Nc1cccc(C(F)(F)F)c1`, which “% Inhibition” value is on record?
Answer: 3%

Question: What about the Z score of the same compound?
Answer: -0.33

Question: `O=C1N[C@H]2C[C@@H](C(=O)NC[C@H]3O[C@H](CCOc4cc(-c5ccccc5)ccc41)CC[C@@H]3O)N(Cc1ccc(Cl)c(F)c1)C2` was tested. Which “% Inhibition” value did it give?
Answer: 37%

Question: And the Z score?
Answer: -4.16

Question: `Cc1cc2c(=O)c(C(=O)c3ccncc3)cn(CC(=O)NC3CCCCC3)c2cc1F` was tested. Which “% Inhibition” value did it give?
Answer: -1%

Question: And the Z score?
Answer: 0.12

Question: `O=C(O)CN1CCC[C@H](c2nc(-c3ccccc3)c[nH]2)C1` was tested. Which “% Inhibition” value did it give?
Answer: -8%

Question: What about the Z score of the same compound?
Answer: 0.94

Question: For `O=C(Nc1cnc2c(c1)COCC2)c1cccc(OC(F)F)c1`, which “% Inhibition” value is on record?
Answer: -1%

Question: And the Z score?
Answer: 0.19

Question: How did the “% Inhibition” value turn out when `CC[C@H](C)N(CC(=O)N(CCOC)Cc1cccn1Cc1ccccc1)C(=O)c1ccco1` was run?
Answer: -8%

Question: And the Z score?
Answer: 1.33

Question: How did the “% Inhibition” value turn out when `CC(COC1CCOC1)NC(=O)C1CCC(=O)C(C)C1` (centres undefined) was run?
Answer: -1%

Question: What about the Z score of the same compound?
Answer: 0.21

Question: `CCN(c1noc(C2CCN(C(=O)C(C)C)CC2)n1)C(C)C` was tested. Which “% Inhibition” value did it give?
Answer: -18%

Question: And the Z score?
Answer: 2.32

Question: Which results are given for `Clc1cccc(-c2ccc(CNC3CCCCC3)o2)c1`?
Answer: % Inhibition: -9%; Z score: 1.31

Question: For `NC(=O)C1CCN(CCC(=O)N2CCc3cc4ccc3[C@@H]2c2cccc(c2)OCCCNC(=O)c2cc(ccc2O)O4)CC1`, which “% Inhibition” value is on record?
Answer: 92%

Question: And the Z score?
Answer: -17.59

Question: For `O=C([C@@H]1CCCN1C1CC1)N1CCC2(CC1)OCCc1ccccc12`, which “% Inhibition” value is on record?
Answer: -14%

Question: What about the Z score of the same compound?
Answer: 1.46

Question: Which results are given for `COCCN1CCC[C@@]2(CCN(Cc3cnn(-c4ccc(Cl)cc4)c3)C2)C1`?
Answer: % Inhibition: -9%; Z score: 1.21

Question: What does the source list for `Cc1cc(N)n(-c2nc(-c3ccccc3)cc(=O)[nH]2)n1`?
Answer: % Inhibition: 35%; Z score: 0.14

Question: What does the source list for `CCN1CCOC(C(=O)N2CCCC(COc3ccccc3)C2)C1` (centres undefined)?
Answer: % Inhibition: -11%; Z score: 1.91

Question: Which results are given for `CCNC(=O)N1CCN(c2ccc(-c3noc(C(F)(F)F)n3)cn2)CC1`?
Answer: % Inhibition: 12%; Z score: -1.6

Question: What does the source list for `O=C(Nc1cnc(-n2ccnc2)nc1)c1ccc(F)cc1`?
Answer: % Inhibition: -18%; Z score: 2.84

Question: Which results are given for `COc1nc(NC2CCS(=O)(=O)CC2)ncc1F`?
Answer: % Inhibition: 65%; Z score: -7.11

Question: Which results are given for `CNc1snc(C)c1C(=O)N1CCN(Cc2ccc(-c3cccc(F)c3)s2)CC1`?
Answer: % Inhibition: 2%; Z score: -0.21

Question: What does the source list for `CCOc1cccc(CN2CCC(C)(c3noc(C4CCOCC4)n3)CC2)c1`?
Answer: % Inhibition: -13%; Z score: 1.51

Question: For `FC(F)Oc1ccc(-c2c[n+](-c3cccc(C(F)(F)F)c3)c3n2CCCCC3)cc1`, which “% Inhibition” value is on record?
Answer: 39%

Question: What about the Z score of the same compound?
Answer: -3.9

Question: Which results are given for `Cc1ccc([N+]2=C3CCCCCN3C[C@]2(O)c2ccc(OC(F)F)cc2)cc1`?
Answer: % Inhibition: -12%; Z score: 1.97

Question: Which “% Inhibition” value does the source give for `COc1ccc(C(=O)OCC(=O)Nc2cc(C3CC3)nn2-c2ccccc2)c(O)c1` here?
Answer: -7%

Question: And the Z score?
Answer: 1.34

Question: `CCOc1cc(-c2cc(-c3ccccc3O)nc3ccc4ccccc4c23)cc(Br)c1O` was tested. Which “% Inhibition” value did it give?
Answer: 82%

Question: What about the Z score of the same compound?
Answer: -8.45

Question: How did the “% Inhibition” value turn out when `Cc1nc(C(=O)NC[C@@]23CCC[C@@H]2OCC3)c(-c2ccccc2)o1` was run?
Answer: 0%

Question: And the Z score?
Answer: -0.01

Question: With `COC[C@H]1CCN(c2nc(-c3ccccn3)nc3c2CCNCC3)C1` as the compound, how does the “% Inhibition” value read?
Answer: -2%

Question: What about the Z score of the same compound?
Answer: 0.41

Question: Which “% Inhibition” value does the source give for `FC(F)(F)c1ccnc(Nc2ccc3c(c2)OCO3)n1` here?
Answer: -4%

Question: And the Z score?
Answer: 0.56

Question: What does the source list for `Cn1cccc1CN[C@H]1CCOc2ccc(F)cc21`?
Answer: % Inhibition: -10%; Z score: 1.36

Question: For `Nc1cc(-c2cc(O)cc(CC[C@H]3CCCCN3)c2)ccn1`, which “% Inhibition” value is on record?
Answer: 9%

Question: What about the Z score of the same compound?
Answer: -1.53

Question: How did the “% Inhibition” value turn out when `CNc1nc(Nc2ccc3c(c2)OCCO3)nc2ccccc12` was run?
Answer: 89%

Question: And the Z score?
Answer: -16.08

Question: What does the source list for `COc1ccccc1-n1nc(C)c(Cc2ccccc2)c1O`?
Answer: % Inhibition: 31%; Z score: -3.49

Question: For `Oc1ccc(-c2cc(O)cc(CC[C@H]3CCCCN3)c2)nc1`, which “% Inhibition” value is on record?
Answer: -14%

Question: What about the Z score of the same compound?
Answer: 1.77

Question: `CN1C(=O)CC[C@@]12CCN(C(=O)Nc1ccc3c(c1)OCCO3)C2` was tested. Which “% Inhibition” value did it give?
Answer: -5%

Question: What about the Z score of the same compound?
Answer: 0.78

Question: How did the “% Inhibition” value turn out when `CC1(C)CCCN1S(=O)(=O)c1onc(C2CC2)c1Cl` was run?
Answer: -3%

Question: What about the Z score of the same compound?
Answer: 0.41

Question: How did the “% Inhibition” value turn out when `Cc1cc([C@H](Nc2ccccn2)c2ccccc2)c(NC(=O)c2ccccc2)s1` was run?
Answer: 31%

Question: What about the Z score of the same compound?
Answer: -0.7

Question: With `CCCC1CCC(c2ccc(OC(=O)c3cccc(C(=O)OC)n3)cc2)CC1` (centres undefined) as the compound, how does the “% Inhibition” value read?
Answer: -10%

Question: What about the Z score of the same compound?
Answer: 1.93

Question: With `CC[C@H]1CCCCCN1C(=O)NCCc1nnc(C)s1` as the compound, how does the “% Inhibition” value read?
Answer: -9%

Question: And the Z score?
Answer: 1.2

Question: Which “% Inhibition” value does the source give for `Cn1cccc(C(=O)N2CCC(c3nnc(C(F)(F)F)o3)CC2)c1=O` here?
Answer: -12%

Question: What about the Z score of the same compound?
Answer: 1.33

Question: With `C=C1C(C)C2C(Cc3c[nH]c4ccccc34)NC(=O)C23C(=O)CC(O)C(O)CC(C)C/C=C/C3C1O` (centres undefined) as the compound, how does the “% Inhibition” value read?
Answer: 67%

Question: And the Z score?
Answer: -7.59

Question: How did the “% Inhibition” value turn out when `CCc1ccc(/C=C/c2c[nH]c3ccccc23)[n+](CC)c1` was run?
Answer: 93%

Question: And the Z score?
Answer: -8.52
